Rce1 inhib: yeast Ras-converting enzyme inhibition. Q03530. yeast membranes, quenched prenylated peptide cleavage fluorescence. calls only. hit rate 0.27% among 290,000;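 active = fall in fluorescence gain of 50% or more versus controls, with final raw signal at or below 3038400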;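 note: plate controls were neutral control wells for no effect and wells lacking membranes for full effect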
Target sequence (Q03530 whole entry, looked up): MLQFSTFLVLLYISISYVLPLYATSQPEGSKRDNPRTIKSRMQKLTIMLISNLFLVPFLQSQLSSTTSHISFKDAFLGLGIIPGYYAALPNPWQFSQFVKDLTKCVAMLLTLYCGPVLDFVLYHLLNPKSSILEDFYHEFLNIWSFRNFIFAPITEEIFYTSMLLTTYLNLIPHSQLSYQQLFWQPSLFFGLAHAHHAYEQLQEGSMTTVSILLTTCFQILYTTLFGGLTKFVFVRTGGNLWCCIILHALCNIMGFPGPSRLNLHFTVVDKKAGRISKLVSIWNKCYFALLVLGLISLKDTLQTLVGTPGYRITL
PLC-gamma1 inh: inhibitors of human phospholipase C gamma1 | P19174 | hit rate 0.84% among 370,000 | AID 720700 | purified PLC-gamma1, fluorogenic substrate, fluorescence | inhibition, % at 12.2 µM; in the data active = inhibition above about 9.5%
ADAM10 inh: ADAM10 inhibition, QFRET primary screen; inhibition, % at 7 µM; O14672; hit rate 0.62% among 370,000; recombinant ADAM10, EDANS/DABCYL FRET peptide cleavage, 3 h;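 active = inhibition above a per-campaign cutoff equal to the mean of compounds falling between control-based bounds plus 3 SD, cut at about 20% in these data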;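 note: 0% = DMSO wells while the 100% control is not disclosed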
ADAM17 inh: inhibits human ADAM17; recombinant ADAM17, EDANS/DABCYL FRET peptide cleavage; P78536; inhibition, % at 6.95 µM; AID 720648; hit rate 0.83% among 370,000;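 active = inhibition above the mean of compounds lying between control limits plus 3 SD, set per campaign, cut at about 8.5% in these data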;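 note: 0% = DMSO-only wells as the low control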
PLCb3 inh: inhibitors of human phospholipase C beta3; Q01970; Purified PLC-beta3, fluorogenic substrate, fluorescence; inhibition, % at 12.2 µM; hit rate 0.18% among 370,000; AID 720704; in the data active = inhibition above about 11%;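 note: 0% = median of compound wells on plate and 100% = full blocker control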
* marks the source's active call; other numbers are inactive results; i = inactive; · = no result shown; + = active, no number. This is a sample that favours compounds with a hit; in the whole collection about 2.1% have one here.

SMILES	Rce1 inhib	PLC-gamma1 inh	ADAM10 inh	ADAM17 inh	PLCb3 inh
Cc1cc(N)n(-c2ccc(Oc3ccccc3)c(S(=O)(=O)O)c2)n1	i	-1.5	0.2	-4.2	1.7
CN1CCN(C(c2ccc(Br)cc2)c2cc(Cl)c3cccnc3c2O)CC1 (configuration not stated)	i	-17.4	24.0*	19.6*	-27.6
COC(C(=O)NNC(=O)CCc1ccccc1)c1ccccc1 (configuration not stated)	i	-7.0	-0.8	0.9	-1.3
CC[C@]12c3[nH]c4ccc(OC)cc4c3CCN1C(=O)C(CC(=O)NCc1cccc(C(F)(F)F)c1)C[C@@H]2C(=O)N1CCN(C(=O)c2ccco2)CC1 (some centres not stated)	·	11.4*	15.4	5.9	5.2
CCc1nc(Nc2ccc(N3CCN(C(C)=O)CC3)cc2)c2oc3ccccc3c2n1	+	-115.3	-12.9	-2.7	-127.8
N=c1oc2cc(O)ccc2cc1C(=O)Nc1nc2ccccc2s1	+	i	i	i	i
CN1c2ccccc2-c2nc3ccccc3n2C1c1ccncc1 (configuration not stated)	+	-59.8	-138.8	-53.0	-76.5
COc1cccc(-c2ccc(-c3noc(-c4ccccc4F)n3)c(OC)n2)c1	+	-5.5	2.9	-2.8	-7.1
O=C(O)c1cccc(-n2nc(-c3ccc(Cl)c([N+](=O)[O-])c3)c3ccccc3c2=O)c1	i	0.4	6.0	-0.8	-4.7
CCC(=O)N1c2ccc(S(=O)(=O)N(CCO)Cc3ccccc3)cc2CC1C (configuration not stated)	i	0.4	-6.2	-1.8	-2.0
O=C(Nc1ccc(N2CCOCC2)c(Cl)c1)c1cc2ccccc2o1	+	·	·	·	·
COc1cc(/C=C/c2ccc3cccc(OC)c3n2)c(OC(C)=O)c([N+](=O)[O-])c1	i	-2.7	2.4	2.5	-4.0
COc1ccccc1N1CCN(C(=O)c2ccc3c(c2)CCN3S(=O)(=O)c2ccccc2)CC1	i	11.5*	12.5	7.1	-12.9
CN(C(=O)COC(=O)CCC(=O)c1ccc(F)cc1)C1CCCCC1	·	-0.9	-24.9	-0.7	-2.9
Cc1csc(NC(=O)CCCC(=O)c2ccccc2)n1	i	0.6	-4.9	-4.8	-4.9
COc1ccc(S(=O)(=O)NCC2CCCO2)cc1NC(=O)c1ccccc1 (configuration not stated)	i	4.8	1.9	0.0	-3.8
CC(=O)Nc1ccc(NC(=O)C2C3CCC(C3)C2C(=O)O)cc1 (configuration not stated)	i	5.8	6.5	-5.3	-1.4
CS(=O)(=O)Nc1ccccc1C(=O)NCc1ccccc1Cl	+	-4.6	-30.2	-11.4	-4.2
Oc1ccccc1-c1cc(-c2ccco2)[nH]n1	i	-6.7	-5.1	-2.3	-6.3
COCCN1C(=O)CSCC1(C)C(=O)Nc1c(C)cccc1C (configuration not stated)	·	2.6	-17.3	-1.2	1.2
Cc1ccc(S(=O)(=O)Nc2ccc3c4c(cccc24)CC3)c(C)c1	i	3.2	4.3	-0.8	-0.1
O=C(/C=C/c1ccccc1)OCC(=O)N1CCCC1	·	11.2*	1.6	-1.8	-5.7
CC(=O)Nc1ccc(CN(C)c2c(C)nc3ccc(C(=O)N4CCN(C(C)=O)CC4)cn23)cc1	·	2.4	-1.2	-1.4	-0.3
C[C@@H]1CN([C@@H](C)CO)C(=O)CCCn2cc(nn2)CO[C@H]1CN(C)C(=O)Nc1cccc2ccccc12	·	-33.9	-105.5	-27.8	-43.3
CCC(C)Sc1cc(-c2nc3ccccn3c2NC2CCCCC2)ccc1OC (configuration not stated)	+	i	-442.1	-149.1	i
SMILES	Rce1 inhib	PLC-gamma1 inh	ADAM10 inh	ADAM17 inh	PLCb3 inh
C[C@@H]1CN([C@H](C)CO)C(=O)c2cc(NS(=O)(=O)c3ccccc3)ccc2O[C@@H](C)CCCCO[C@@H]1CN(C)Cc1ccc(Cl)c(Cl)c1	·	0.3	-1.4	-2.3	3.1
NS(=O)(=O)c1ccc(N/N=C/c2cn(-c3ccccc3)nc2-c2cccs2)cc1	+	-61.4	-37.7	-14.3	-70.8
COc1ccc(CN(C(=O)Cc2c[nH]c3ccccc23)C(C(=O)NC2CCCCC2)c2ccc(C)o2)cc1 (configuration not stated)	i	2.1	25.5*	12.3*	-1.6
O=C(O)c1ccc(S(=O)(=O)/N=C2\C=C(Nc3ccccc3F)C(=O)c3ccccc32)cc1	i	20.2*	-10.9	1.6	-0.3
Cc1cc(C(=O)Nc2ccc(Nc3ccccc3)cc2)ccc1[N+](=O)[O-]	i	1.1	15.2	6.2	-1.1
COc1ccc(NCc2nnc(SCC(=O)Nc3nc(-c4ccccc4)cs3)n2-c2ccccc2)cc1	i	3.9	5.7	-1.5	-0.1

Compound activity as filed in PubChem.
